Compounds with a hit are over-represented: about 5.7% of the library has one in this group of screens.
PI4K2A block = inhibitors of human PI4K2A; purified PI4K2A, ADP-Glo luminescence, 1 h; hits give low values; Q9BTU6; AID 1346378; activity change, negative = inhibition, % at 76.9 µM; 420,000 compounds, 0.13% hits; in the data active = activity change below about -50%; inconclusive = mostly about -30% to -49%
Target sequence (Q9BTU6 whole entry, looked up): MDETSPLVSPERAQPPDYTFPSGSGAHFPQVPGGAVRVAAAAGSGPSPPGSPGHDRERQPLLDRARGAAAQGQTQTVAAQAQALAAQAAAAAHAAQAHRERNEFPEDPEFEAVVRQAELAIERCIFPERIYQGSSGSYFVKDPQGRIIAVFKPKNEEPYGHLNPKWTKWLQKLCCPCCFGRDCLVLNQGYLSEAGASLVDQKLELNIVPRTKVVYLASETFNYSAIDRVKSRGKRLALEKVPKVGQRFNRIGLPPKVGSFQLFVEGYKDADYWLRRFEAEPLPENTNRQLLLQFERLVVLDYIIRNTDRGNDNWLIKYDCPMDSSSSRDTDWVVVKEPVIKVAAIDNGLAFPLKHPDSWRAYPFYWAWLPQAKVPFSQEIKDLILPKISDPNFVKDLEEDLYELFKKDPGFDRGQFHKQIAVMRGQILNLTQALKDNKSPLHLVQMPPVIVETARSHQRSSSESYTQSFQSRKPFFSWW
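ADP-Glo luminescence measured ADP generated by PI4K2A enzyme (4 ug/mL before mixing) with 1.2 mM PI substrate (pre-mix) and 300 microM ATP (pre-mix). Tris pH7.5 buffer with MgCl2, Triton X-100; 1 h reaction at ambient temperature.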
Nrf2 block = blocks Nrf2 signaling. A549 ARE-Fluc reporter, luciferase luminescence, 18-24 h. Potency, µM (titrated, usually from 46 µM), most hits filed as inhibitors. 360,000 compounds, 2.1% hits. AID 504444; note: nearly all actives have a fitted effect of over 60% in size
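A549 ARE_Fluc cells (5000/well, 5% FBS OPTI-MEM) pre-incubated 2 h, then treated with compounds 18-24 h at 37C/5% CO2 in concentration-response. CellTiter-Fluor viability read first; BugLite luciferase luminescence after 15 min at room temperature gives Nrf2 activity.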
A549 viability = A549 cytotoxicity, counter-screen for Nrf2 inhibitors | A549 ARE-Fluc cells, CellTiter-Fluor viability, 18-24 h | Potency, µM (series often up to 46 µM), actives largely listed as inhibitors | 390,000 compounds, 0.16% hits | AID 504648
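A549 ARE-Fluc cells in 5% FBS OPTI-MEM, 5000 cells/well, rested 2 h then exposed to compounds in concentration-response for 18-24 h at 37 °C. Viability by CellTiter-Fluor fluorescence (Ex 405/Em 525) after 30 min; luciferase luminescence (BugLite, 15 min, RT) read afterwards.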
Giardia kill = kills Giardia lamblia. Giardia lamblia trophozoite viability. activity change, % at 7.66 µM, hits read low. 340,000 compounds, 0.15% hits; in the data active = activity change below about -80%; inconclusive = between about -30% and that limit;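 note: parasites exposed to compound for two days anaerobically before the ATP read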
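Luminescence from cellular ATP indicates surviving trophozoites (100 cells/well) following 48 hrs anaerobic compound treatment at 37 deg C; signal develops 15-30 min at room temperature.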
KB-3-1 cytotox = KB-3-1 parental cell cytotoxicity; Potency, µM (doses to about 46.1 µM), actives largely listed as cytotoxic; KB-3-1 viability, CellTiter-Glo ATP luminescence, 72 h; 400,000 compounds, 1.4% hits; note: nearly all actives have a fitted effect of over 60% in size
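Cells are dispensed, compounds pinned in, plates held at 37 °C for 72 h, then CellTiter-Glo is added and luminescence read after 10 minutes. Cell line: parental KB-3-1 in phenol-red-free DMEM, 10% FBS.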
KB-V1 cytotox = kills drug-selected multidrug resistant KB-V1 cells | KB-V1 MDR cells viability, CellTiter-Glo, 72 h | Potency, µM (doses to about 46.1 µM), most hits filed as cytotoxic | 400,000 compounds, 3.4% hits; note: nearly all actives have a fitted effect of over 60% in size
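Luminescent ATP read-out (CellTiter-Glo, 10 min) measures survival of drug-selected KB-V1 MDR cells after 72 h, 37 degrees C compound exposure. Medium: phenol-red-free DMEM, 10% FBS. Values from fitted concentration-response curves.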
Large screens that a line does not name were inactive; ! = not confirmed by another sample. Unless noted, calls come from the whole dose curve; as a rule, active = well fitted curve in the direction sought with a large enough effect; inconclusive = small, poorly fitted or top-dose-only effect, or another doubt; inactive = no such curve, though single readings can be large; an effect the other way counts as inactive or inconclusive.

CCOC(=O)c1cc(-c2ccccc2)n(CCC(=O)NCCc2ccccc2)c1C	none (no result: Nrf2 block, Giardia kill, KB-3-1 cytotox, KB-V1 cytotox)
Cc1cc(C(=O)CN2C(=O)C(=O)N(CCC3=CCCCC3)C2=O)c(C)n1C	KB-V1 cytotox 23.1µM
CC(=O)c1ccc(-c2csc3ncnc(Sc4nnnn4C)c23)cc1	Nrf2 block inconclusive (no result: PI4K2A block, Giardia kill, KB-3-1 cytotox, KB-V1 cytotox)
CC(=O)Oc1ccc(N2C(=O)C3C(C2=O)C(C(=O)c2ccc(Cl)cc2)N2CCCC32)cc1 (centres undefined)	Nrf2 block inconclusive, A549 viability inconclusive, KB-3-1 cytotox 18.4µM, KB-V1 cytotox inconclusive
Cc1cc(C(=O)CN2C(=O)C(=O)N(CC(C)C)C2=O)c(C)n1C1CC1	KB-V1 cytotox 18.4µM
CCOC(=O)CSc1nnc2c3ccccc3n(CC)c2n1	none
Cc1ccc(S(=O)(=O)N(C)C)cc1NC(=S)NC(=O)C12CC3CC(CC(C3)C1)C2	KB-3-1 cytotox 3.26µM, KB-V1 cytotox inconclusive
CCCCCNC(=O)c1cccc(S(=O)(=O)N2CC3(C)CC2CC(C)(C)C3)c1 (centres undefined)	Nrf2 block 26µM, KB-3-1 cytotox inconclusive
Cc1ccc2c(c1)N(CCCC(=O)N(C)Cc1ccc(F)cc1)C(=O)CO2	none (no result: Nrf2 block, A549 viability, Giardia kill, KB-3-1 cytotox, KB-V1 cytotox)
Cc1oc2ccc(NS(=O)(=O)c3ccc(F)cc3)cc2c1C(=O)O	A549 viability inconclusive
COc1ccc(C(C)NC(=O)c2ccc(Br)cc2)cc1OC (centres undefined)	KB-V1 cytotox 16µM
Cc1sc(NC(=O)C2CCCO2)c(C#N)c1C (centres undefined)	none (no result: Nrf2 block)
Cc1ccc(C)c(NS(=O)(=O)c2cc(C(=O)NCCC3=CCCCC3)ccc2C)c1	Nrf2 block 21µM, A549 viability inconclusive, KB-V1 cytotox inconclusive
Nc1nc(N)c(-c2cccc(C(F)(F)F)c2)c(Cc2cccc(C(F)(F)F)c2)n1	Nrf2 block 15µM, KB-3-1 cytotox 7.3µM, KB-V1 cytotox inconclusive
CCOCCCn1c(=O)c(NC(=O)c2ccc(OCC)cc2)c2n(c1=S)CCCCC2	KB-V1 cytotox 8.2µM
O=S1(=O)N=C(Oc2ccccc2Br)c2ccccc21	none (no result: PI4K2A block, Giardia kill)
CCC1CSC(Nc2ccc(C(=O)/C=C/c3cccc(C)c3)cc2)=N1 (centres undefined)	Nrf2 block 23µM, KB-3-1 cytotox inconclusive
CCOc1ccc(CNC(=O)c2c(C)nn(-c3ccc(F)cc3)c2-n2cccc2)cc1	Nrf2 block inconclusive, KB-3-1 cytotox inconclusive, KB-V1 cytotox 13µM (no result: Giardia kill)
CCC(C)(C)c1ccc(OCCCC[n+]2ccccc2)c(C(C)(C)CC)c1	Nrf2 block 23µM, A549 viability inconclusive, KB-3-1 cytotox 9.2µM, KB-V1 cytotox inconclusive
C[C@@H](C[C@@H](O)[C@H](O)C(C)(C)O)[C@@H]1CC[C@]2(C)C3=CC[C@H]4C(C)(C)C(=O)CC[C@]4(C)[C@H]3CC[C@@]12C	Nrf2 block inconclusive, A549 viability inconclusive, KB-3-1 cytotox inconclusive, KB-V1 cytotox inconclusive
CCCCOc1ccc(C)cc1CN(CCO)CCO	none
Cc1cccc(C)c1-n1c(SCC(=O)N2CC(=O)Nc3ccccc32)nc2ccccc2c1=O	Nrf2 block 23µM, KB-3-1 cytotox inconclusive, KB-V1 cytotox 18µM
Cc1ccc(S(=O)(=O)n2nc(OC(=O)c3ccccc3F)cc2N)cc1	none
CN(c1ccc(OCCOc2ccccc2Cl)cc1)S(=O)(=O)c1ccccc1	KB-V1 cytotox 16.4µM
COc1cccc2sc(Nc3nc(-c4ccncc4)cs3)nc12	A549 viability inconclusive, KB-3-1 cytotox 5.8µM, KB-V1 cytotox 8.2µM
N#CC(=C(\N)Sc1ccccc1N)/C(C#N)=C(/N)Sc1ccccc1N	none (no result: Nrf2 block, A549 viability, Giardia kill, KB-3-1 cytotox, KB-V1 cytotox)
CC1=C(C(=O)OCc2ccc(C)cc2)C(c2cccc(F)c2F)CC(=O)N1 (centres undefined)	Nrf2 block 23µM (no result: Giardia kill)
CC1CC(NC(=O)c2c(O)nc3sccn3c2=O)CC(C)(C)C1 (centres undefined)	Nrf2 block inconclusive, Giardia kill inconclusive, KB-V1 cytotox 18µM
COc1ccc(C2=NCCn3c2c2ccc(C(F)(F)F)cc2[n+]3[O-])cc1	Giardia kill -99
COc1ccc(-c2nnn(CC(=O)N(Cc3cccs3)C(C)C(=O)NC3CCCC3)n2)cc1OC (centres undefined)	Nrf2 block inconclusive, KB-V1 cytotox 2.1µM
Cc1ccc(NC(=O)CSc2nnc(-c3ccccc3F)n2-c2ccccc2)c(C)c1	none (no result: Nrf2 block, A549 viability, Giardia kill, KB-3-1 cytotox, KB-V1 cytotox)
Cc1ccc(C(=O)NN(C)c2nc3ccccc3nc2C(F)(F)F)cc1	A549 viability inconclusive, KB-3-1 cytotox 5.8µM, KB-V1 cytotox inconclusive
C=CCS(=O)(=O)c1nc2ccccc2s1	KB-3-1 cytotox inconclusive, KB-V1 cytotox 23µM (no result: Nrf2 block)
CCOC(=O)c1c(C)nc2sc3c(=O)n(-c4ccc(OC)cc4)cnc3c2c1-c1ccc(OC)cc1	none
COc1ccc(-c2nc(CN3CCN(c4cc(C)nc(C)c4)CC3)c(C)o2)c2ccccc12	KB-3-1 cytotox inconclusive
Cc1cc(C(=O)CN2C(=O)NC(C)(c3cc(F)ccc3F)C2=O)c(C)n1C1CC1 (centres undefined)	none
CCOc1nc(C#N)nc(N2CCOCC2)n1	none (no result: PI4K2A block)
Cc1cccc(OC(=O)CSc2nnc(-c3ccc4c(c3)OCO4)o2)c1C	none (no result: Giardia kill)
COc1ccc(CCNC(=O)CSCc2ccc(C)cc2)cc1OC	KB-V1 cytotox 21µM
COc1ccc(-n2c(C)nc3c(cnn3-c3ccc(C)cc3)c2=O)cc1	Nrf2 block 18µM

High-throughput results: PubChem, National Center for Advancing Translational Sciences (NCATS)
